The source of these data is PubChem BioAssay (Tox21).

Records with an inconclusive call do not appear. A call without a number means that no potency is given here. Activity calls are given as the source filed them. Calls come from the whole dose curve.
Potency is the fitted concentration of half-maximal effect.

Chain of Acetylcholinesterase (Homo sapiens) (P22303 whole entry, looked up): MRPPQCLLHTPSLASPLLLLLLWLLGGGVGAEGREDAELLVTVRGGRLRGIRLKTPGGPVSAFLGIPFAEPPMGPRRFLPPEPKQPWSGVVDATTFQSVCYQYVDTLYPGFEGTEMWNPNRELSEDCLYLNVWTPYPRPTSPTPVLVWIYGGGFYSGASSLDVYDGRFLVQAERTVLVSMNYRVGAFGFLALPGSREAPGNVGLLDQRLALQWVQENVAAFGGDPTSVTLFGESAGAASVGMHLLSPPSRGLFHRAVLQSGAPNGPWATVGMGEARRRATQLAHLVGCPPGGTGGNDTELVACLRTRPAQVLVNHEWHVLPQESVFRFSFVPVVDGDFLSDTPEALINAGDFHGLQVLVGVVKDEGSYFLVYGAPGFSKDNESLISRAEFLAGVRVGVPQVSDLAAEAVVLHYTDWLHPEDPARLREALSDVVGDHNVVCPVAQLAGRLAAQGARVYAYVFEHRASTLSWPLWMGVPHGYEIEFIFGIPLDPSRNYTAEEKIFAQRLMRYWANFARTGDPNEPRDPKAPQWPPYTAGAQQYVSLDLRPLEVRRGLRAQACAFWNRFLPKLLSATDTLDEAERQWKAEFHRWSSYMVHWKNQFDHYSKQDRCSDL

The assay addresses Acetylcholinesterase (Homo sapiens) (UniProt P22303). Nature of the assay: Acetylcholinesterase (AChE) small molecule antagonists: fluorescence cell-based qHTS assay (AID 1347398). Note: nearly all actives have a fitted effect of over 50% in size. Particulars: SH-SY5Y cells; Potency: AChE activity; outcome: AChE activity; series mostly up to 115 µM. The source says: National Center for Advancing Translational Sciences [NCATS]
Division of Preclinical Innovation [DPI]
U.S. Environmental Protection Agency [EPA]
National Institutes of Environmental Health Sciences [NIEHS]
National Toxicology Program [NTP]
U.S. Food and Drug Administration [FDA]
Acetylcholinesterase (AChE) is the primary cholinesterase in the body that hydrolyzes a key neurotransmitter, acetylcholine. Inhibition of AChE activity can lead to neurotoxicity. Known inhibitors of AChE include organophosphorous pesticides (OP), chemical warfare agents, drugs, and various phytochemicals.
A homogenous cell-based assay using Amplitetrade mark Fluorimetric Acetylcholinesterase Assay Kit *Green Fluorescence* (AAT Bioquest, Sunnyvale, CA) was used to evaluate the chemicals in the Tox21 10K library that inhibit AChE activity. The assay uses Thiolite Green to quantify the thiocholine produced from the hydrolysis of acetylthiocholine by AChE from the SH-SY5Y cells. AChE can hydrolyze acetylthiocholine to create thiocholine. Thiolite Green is fluorescent when reacting with thiocholine. It has spectral properties similar to those of fluorescein. The fluorescence intensity of Thiolite Green is used to measure AChE activity. Its signal can be easily read by a fluorescence microplate reader at Ex/Em = 490/520 nm.
Tox21 Assay Protocol Summary:
For cell-based AChE assay, 2,000 SH-SY5Y cells in 4 uL/well were dispensed into black, clear-bottom 1536-well plates using a Multidrop Combi (Thermo Scientific) dispenser. The assay plates were incubated overnight at 37 C to allow cells to attach to the wells, followed by the transfer of 23 nL compound or DMSO (vehicle control) by a Pintool station (Wako Automation, CA). The plates were incubated for 30 min at 37 C and 5% CO2, followed by the addition of 4 uL of detection cocktail solution (ThioliteGreen, acetylthiocholine) into each well using Flying Reagent Dispenser (Beckman Coulter, CA) and then following 40 min incubation at room temperature. Fluorescent intensity (Ex/Em = 490/520 nm) was measured using an Envision plate reader (PerkinElmer, MA).
In general terms: Quantitative high-throughput screening tests each substance at several concentrations.
Regarding `O=C(O)c1cccnc1C(=O)O`, the Potency entry was “inactive”.
In the case of `Cc1ccc(C(N)=O)cc1N` it was “inactive”; in that of `CC1CCc2nccnc21` (stereo not given), “inactive”.
In the case of `CCNC(=O)C(C)OC(=O)Nc1ccccc1` (stereo not given) it was “inactive”; in that of `C=CC(=O)NCOCC(C)C`, “inactive”.
Consider `COc1ccc(-c2cc(=S)ss2)cc1`, for which the Potency result was “inactive”.
For `CCCCCCCCCC[N+](C)(C)[O-]`, the Potency result is “inactive”.
Regarding `[K+]`, the Potency entry is “inactive”.
For `O=C1CCCCO1` the value was “inactive”.
Regarding `NS(=O)(=O)c1cc2c(cc1Cl)NC(CSCc1ccccc1)=NS2(=O)=O`, the Potency result is “inactive”.
In the case of `CCCC(=O)O[C@]1(C(=O)CCl)[C@@H](C)C[C@H]2[C@@H]3CCC4=CC(=O)C=C[C@]4(C)[C@@]3(F)C(=O)C[C@@]21C` it was “inactive”; in that of `CCN(CC)C(=O)N1CCN(C)CC1`, “inactive”; in that of `OCCN1CN(CCO)CN(CCO)C1`, “inactive”.
In the case of `CC[C@H]1OC(=O)[C@H](C)[C@@H](O[C@H]2C[C@@](C)(OC)[C@@H](O)[C@H](C)O2)[C@H](C)[C@@H](O[C@@H]2O[C@H](C)C[C@H](N(C)C)[C@H]2O)[C@](C)(OC)C[C@@H](C)C(=O)[C@H](C)[C@@H](O)[C@]1(C)O`, the Potency result is “inactive”.
For `CCCN1C[C@H](CSC)C[C@@H]2c3cccc4[nH]cc(c34)C[C@H]21` the value was 12.3 µM (active); for `C=CC(=O)OCCOCC(CC)(COCCOC(=O)C=C)COCCOC(=O)C=C`, “inactive”.
`CCCCOC(=O)CC`: the Potency result is “inactive”.
In the case of `CN(C)CCCOc1nn(Cc2ccccc2)c2ccccc12` it was “inactive”.
In the case of `CC(C)(C)C1CCC(CC2=C(O)c3ccccc3C(=O)C2=O)CC1` (stereo not given), the Potency entry was “inactive”.
In the case of `O=C(O)c1ccc(O)c(O)c1` it was “inactive”.
Consider `C=CC(OCC)OCC`, for which the Potency entry was “inactive”.
Consider `CCC(Cl)CCC(Cl)C(Cl)CC(Cl)C(Cl)C(Cl)CCl` (stereo not given), for which the Potency entry is “inactive”.
In the case of `OCC(CO)N[C@H]1C[C@](O)(CO)[C@@H](O)[C@H](O)[C@H]1O` it was “inactive”; in that of `Nc1cc(C(=O)O)ccc1Cl`, “inactive”; in that of `CCCN(CCc1cccs1)[C@H]1CCc2c(O)cccc2C1`, 11 µM (active).
For `CCC(C)NC(N)=O` (stereo not given) the value was “inactive”.
On to `O=C(N[C@H](CO)[C@H](O)c1ccc([N+](=O)[O-])cc1)C(Cl)Cl`, for which the Potency result was “inactive”.
For `O=C(O)c1cccc(-c2noc(-c3ccccc3F)n2)c1` the value was “inactive”; for `CCCCCOC(=O)c1ccc(O)cc1`, “inactive”; for `CC(N=C(NC#N)Nc1ccncc1)C(C)(C)C` (stereo not given), “inactive”.
For `C/C=C1\C(=O)C[C@H]2[C@@H]3CCC4=CC(=O)CC[C@]4(C)[C@H]3CC[C@]12C` the value was “inactive”.
As for `CCN1CCN(c2cc3c(cc2F)c(=O)c(C(=O)O)cn3C2CC2)CC1`, the Potency entry was “inactive”.
For `CC(C)(C)c1nnc(NS(=O)(=O)c2ccc(N)cc2)s1` the value was “inactive”; for `C=C(C)C(=O)NCCCN(C)C`, “inactive”.
Regarding `CCOc1ccc(N)c([N+](=O)[O-])c1`, the Potency entry was “inactive”.
For `O=C1OC(=O)c2cc([N+](=O)[O-])ccc21` the value was “inactive”; for `CSc1nc(NC2CC2)nc(NC(C)(C)C)n1`, “inactive”.
Turning to `CCC(C)SSC(C)CC` (stereo not given), the Potency result was “inactive”.
Regarding `CCCCCc1ccc(Cl)cc1`, the Potency entry was “inactive”.
In the case of `N#Cc1c(F)cccc1F`, the Potency result was “inactive”.
